This is an account of results in PubChem BioAssay AID1274 (Emory University Molecular Libraries Screening Center, 2008).

In all, about 220,000 compounds went through this assay and about 1,100 (0.5%) were called active.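 How the source made its calls: active means inhibition above about 30% (limit read from the data); inactive means the rest.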 What follows is part of a selection rich in actives, with near analogues and random picks from the rest.

Sequence of Neutrophil cytosol factor 1 (Homo sapiens) (P14598 whole entry, looked up): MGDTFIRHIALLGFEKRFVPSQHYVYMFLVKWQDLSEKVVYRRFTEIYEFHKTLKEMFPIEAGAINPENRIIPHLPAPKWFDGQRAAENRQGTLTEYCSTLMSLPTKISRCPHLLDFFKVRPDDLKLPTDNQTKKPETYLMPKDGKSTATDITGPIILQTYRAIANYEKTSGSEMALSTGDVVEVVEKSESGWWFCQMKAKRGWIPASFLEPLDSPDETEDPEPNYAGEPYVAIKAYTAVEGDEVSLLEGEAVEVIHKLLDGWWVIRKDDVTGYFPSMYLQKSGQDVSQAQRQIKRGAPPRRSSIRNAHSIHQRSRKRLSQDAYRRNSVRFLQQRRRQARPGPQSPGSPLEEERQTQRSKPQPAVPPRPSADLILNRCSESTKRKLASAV

The test concerns the target Neutrophil cytosol factor 1 (Homo sapiens) (UniProt P14598). As to the kind of experiment: p47phox/p22phox peptide binding inhibitors, primary screen, biochemical, uHTS, NADPH oxidase regulatory subunit (AID 1274).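 Further: 0% = p47phox with labelled peptide and 100% = labelled peptide alone.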 To be noted: fluorescence polarization, 2 h, at 24.7 µM, stronger effect = higher value.
As to `OC(CNCc1ccc2c(c1)OCO2)COc1ccccc1` (stereo not drawn), the inhibition was -9.52% (inactive).
With `N#C/C(=C/c1ccc(N2CCCCC2)o1)C(=O)NCCc1c[nH]c2ccccc12` the figure was 41.9% (active).
Next, `O=C(CCN1C(=O)/C(=C/c2cccs2)SC1=S)NNC(=O)c1cccc(O)c1`: -143% (inactive); `O=C(NCc1ccco1)C1CCCN1S(=O)(=O)c1ccccc1C(F)(F)F` (stereo not drawn): -2.26% (inactive).
Next, `COc1ccc(-c2csc3nc(-c4ccccc4F)oc(=O)c23)cc1OC`: 89.6% (active); `CCN(CC(=O)NCCc1ccccc1)S(=O)(=O)c1ccccc1`: -6.19% (inactive); `O=C1/C(=C/c2coc3ccc(O)cc3c2=O)SC(=S)N1c1ccccc1`: -31.6% (inactive).
For `COCCOC(=O)C1=C(C)Nc2nc(C)nn2C1c1ccccc1` (stereo not drawn), the inhibition is -2.35% (inactive).
Next, `CCOC(=O)Cn1c(=O)oc2cc(S(=O)(=O)NCC3CCCO3)ccc21` (stereo not drawn): -8.76% (inactive).
Next, `Cc1cc(=O)[nH]c(SCC(=O)N2c3ccccc3CC2C)n1` (stereo not drawn): 42.8% (active).
With `Cc1ccc(C)c(-n2ccnc2SCC(N)=O)c1` the figure was -6.63% (inactive); with `Cc1ccc(SCC(=O)NC(=O)NCc2ccco2)c(C)c1`, -8.32% (inactive); with `CCn1cc(C(=O)NCCCN2CCCCCC2)c(=O)c2cc(S(=O)(=O)N3CCc4ccccc4C3)ccc21`, -1.11% (inactive).
For `CCc1nc2sc(C(=O)O)c(N)c2c2c1CCCC2`, the inhibition was 3.39% (inactive).
As for `Cc1ccccc1CSc1nnc(CCCCCNC(=O)OC(C)(C)C)o1`, the inhibition is -9.1% (inactive).
With `CCOc1cc(/C=C(/C#N)c2ccc(Cl)cc2)cc(Cl)c1OCC(=O)O` the figure was -9.24% (inactive); with `Cn1c(SCC(=O)OC2CCCCC2)nnc1-c1ccc(S(=O)(=O)N2CCCC2)cc1`, -1.77% (inactive).
With `CC/C(O)=N\S(=O)(=O)c1ccc(N=NN(C)C)cc1` the figure was -7.34% (inactive); with `COc1cc(N2CCCC2)c(OC)cc1/C=C(/C#N)c1cccc(Br)c1`, 41.6% (active); with `COc1ccc(F)cc1S(=O)(=O)N1CCCCC1`, -2.33% (inactive).
Next, `COc1cccc(-c2nc3cc(C)ccc3o2)c1`: -18% (inactive).
Regarding `O=C(O)C1CCN(C(=O)c2cc(F)cc3c2OCOC3)CC1`, the inhibition was -5.96% (inactive).
With `O=C(Nc1ccc(S(=O)(=O)Nc2ncccn2)cc1)c1cncc(Br)c1` the figure was -1.88% (inactive); with `COc1ccccc1C1/C(=C(/O)c2ccc(OC(C)C)cc2)C(=O)C(=O)N1c1cc(C)on1` (stereo not drawn), 54.4% (active).
Next, `CS(=O)(=O)N1CCc2cc(C(=O)Nc3ccccc3)ccc21`: -4.32% (inactive); `CCc1nnc(NC(=O)c2c(O)c3c([nH]c2=O)CCCC3)s1`: -3.43% (inactive); `S=c1[nH]nc(NCCc2ccccc2)s1`: 35.4% (active).
For `O=C1NC[C@@H](Cc2ccc(O)cc2)N(CCc2cccc(F)c2)C1=O`, the inhibition was -6.81% (inactive).

For orientation: inhibition means the change of the read-out against control, counted positive when it falls.
